Assay outcomes from PubChem.
Only some compounds are listed: those with a hit (about 7.5% of all), similar ones and a draw of the others.
ELG1 genotox: inducers of genotoxicity in HEK293T ELG1-luciferase cells; HEK293T ELG1-luciferase reporter, luminescence, 16 h; Potency, µM (top dose mostly 46 µM), for the others: at the highest dose activity change, positive = activation, most hits filed as activators; 330,000 tested, 1.3% active; AID 504466; also: % of control where 0% means no effect; nearly all actives have a fitted effect of over 60% in size
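16 hr compound incubation (37 °C, 5% CO2) of HEK293T cells carrying luciferase-tagged ELG1; luciferase then measured by ONE-Glo luminescence after 30 min at RT.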
Luc counter: blocks Kinase-Glo luciferase, a counter-screen artifact; Kinase-Glo luciferase, ATP luminescence, 8 min; Potency, µM (series often up to 38.3 µM), without a hit: at the top dose activity change, negative = inhibition, actives largely listed as inhibitors; 200,000 tested, 0.28% active; AID 1379; also: % is scaled to controls: 0 for no effect and ±100 for the full control effect; nearly all actives have a fitted effect of over 60% in size
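Compound is pinned into ATP-containing buffer (10 uM ATP, imidazole pH 7.2, 7 mM MgCl2). Kinase-Glo luciferase reagent is then added. Light output is recorded following an 8-min room-temperature incubation.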
FLuc counter: inhibits or activates purified firefly luciferase, miR-21 counter-screen; AID 588342; 360,000 tested, 6.9% active; Potency, µM (highest dose often 57.5 µM), inactives show at the top dose activity change, negative = inhibition, usual class: inhibitors; purified FLuc, Km substrates, luminescence inhibition;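 also: plate controls were vehicle for no effect and reference inhibitor for full effect; nearly all actives have a fitted effect of over 55% in size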
Target sequence (P08659 whole entry, looked up): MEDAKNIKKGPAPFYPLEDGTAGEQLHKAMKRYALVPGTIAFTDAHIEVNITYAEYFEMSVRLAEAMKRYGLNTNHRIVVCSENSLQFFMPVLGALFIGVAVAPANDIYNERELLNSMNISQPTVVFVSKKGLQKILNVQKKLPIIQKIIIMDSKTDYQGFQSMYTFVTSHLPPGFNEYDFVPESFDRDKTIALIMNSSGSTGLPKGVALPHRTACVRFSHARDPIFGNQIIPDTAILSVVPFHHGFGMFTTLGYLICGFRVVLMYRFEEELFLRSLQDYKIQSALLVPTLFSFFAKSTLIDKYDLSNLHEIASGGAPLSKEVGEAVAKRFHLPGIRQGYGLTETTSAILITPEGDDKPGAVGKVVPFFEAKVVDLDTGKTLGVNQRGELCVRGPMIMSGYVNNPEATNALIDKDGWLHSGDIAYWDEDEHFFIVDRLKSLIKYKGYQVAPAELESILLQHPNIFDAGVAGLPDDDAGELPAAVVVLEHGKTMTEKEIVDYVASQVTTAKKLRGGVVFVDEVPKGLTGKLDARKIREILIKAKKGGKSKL
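Purified P. pyralis luciferase, 10 nM final, with Km-level 10 uM D-luciferin and 10 uM ATP in 50 mM Tris acetate pH 7.5, 10 mM Mg acetate, 0.01% Tween-20, 0.05% BSA; 6-point qHTS titration about 60 µM downward; luminescence read.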
Rab9 promoter act: Rab9 promoter activation | Huh7 Rab9 promoter-luciferase reporter, luminescence, 24 h | Potency, µM (top dose mostly 9.22 µM), for inactives: at the top dose activation, negative = inhibition, actives largely listed as activators | 320,000 tested, 2.8% active; also: % of control where 0% means no effect; nearly all actives have a fitted effect of over 60% in size
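Stable Rab9-luc Huh7, 1500 cells/well, 2 h settle; cmpd in DMSO, 24 h, 37 °C/5% CO2; luciferase reagent 10 min RT; luminescence.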
SMN2 splice enh: enhancers of SMN2 splice variant expression; Potency, µM (titrated, usually from 46.1 µM), without a hit: top-dose activity change, positive = activation, actives largely listed as activators; 210,000 tested, 2.8% active; HEK293 SMN2-luciferase splicing reporter, luminescence, 30-36 h; AID 1458; also: % of control where 0% means no effect; nearly all actives have a fitted effect of over 55% in size
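HEK293 cells carry an SMN2 […]–luciferase reporter in which exon 7 inclusion puts luciferase in frame. Cells were plated 10-12 h before compound addition, then incubated 30-36 h at 37C. ONE-Glo luminescence was read; sodium butyrate at 4.5 mM final served as control.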
NPC1 promoter act: NPC1 promoter activation; Huh7 NPC1 promoter luciferase reporter, 24 h; Potency, µM (top dose mostly 9.22 µM), for the others: at the top dose activation, hits mostly activators; 320,000 tested, 2.4% active; also: % of control where 0% means no effect; nearly all actives have a fitted effect of over 60% in size
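NPC1 promoter–luciferase Huh7 cells; 24 h compound; luminescence.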
Active calls of the source: *; ? = inconclusive; · = no result shown; [ ] = another dose, or the depositor's remark. Calls follow the shape of the dose curve; as a rule, active = well fitted curve in the direction sought with a large enough effect; inconclusive = small, poorly fitted or top-dose-only effect, or another doubt; inactive = no such curve, though single readings can be large; an effect the other way counts as inactive or inconclusive. Potency is read from the fitted curve at half-maximal effect.

SMILES	ELG1 genotox	Luc counter	FLuc counter	Rab9 promoter act	SMN2 splice enh	NPC1 promoter act
O=C(CSc1nnc(NC(=O)c2ccccc2F)s1)NCc1ccco1	16µM*	·	8.5µM*	4µM*	·	3.5µM*
O=C(Nc1ccc(OC(=O)c2cccs2)cc1)c1ccco1	?	?	2.7µM*	10%	19%	0%
Cc1cc(C(=O)COC(=O)CCC(=O)c2ccc3c(c2)OCCO3)c(C)n1Cc1ccco1	?	-2%	8.5µM*	12%	8%	9%
COc1ccc(CNC(=O)CCCc2nnc3n(C(C)C)c(=O)c4sccc4n23)cc1	·	·	-4%	·	·	·
N#C/C(=C\c1ccc(O)cc1)C(=O)N1CCCC1	4%	·	-12%	-1%	·	-3%
CC1=NN(c2ccccc2)C(=O)[C@@H]1N=Nc1ccc(S(N)(=O)=O)cc1	·	0%[7.66 µM]	·	·	-8%[9.22 µM]	·
COc1ncc2nc(CCc3ccccc3)c(=O)n(C)c2n1	·	-2%	·	·	14µM*	·
Cc1c(N=C/C=C/c2ccccc2)c(=O)n(-c2ccccc2)n1C	3%	-2%	19µM*	10%	-2%	-3%
COc1ccc(CC(=O)Nc2cccc(C(=O)O)c2C)cc1	13%	-6%	?	17%	16µM*	26%
Cc1ccc(-c2csc(NC(=O)CN3C(=O)CCC3=O)n2)cc1	4%	-5%	-1%	-22%	9%	-2%
COC(=O)N1CCC2(CCN(C(=O)Nc3ccc(OC)cc3)CC2)CC1	·	-4%	·	·	-11%	·
O=C1OC(c2ccc(Cl)cc2)=C/C1=C/c1cccnc1	-3%	·	-14%	8%	·	0%
Cc1ccc(C(=O)O)cc1-c1ccc(/C=C2\SC(=O)N(CC(=O)Nc3ccccc3)C2=O)o1	-2%	2%	?	-1%	-3%	0%
Fc1ccc(CSc2nc3ccccc3[nH]2)c2ccccc12	5%	-5%	24µM*	17%	-5%	0%
COc1cc(OC)c(C(=O)N/N=C/c2ccoc2)cc1OC	?	·	-8%	7%	·	0%
CCOC(=O)c1cccnc1SCC(=O)Nc1ccc(C)cc1C	·	·	-9%	·	·	·
COc1ccc(OC)c(-c2csc(-c3c(N)c(C(=O)c4ccc(Cl)cc4)n4ccccc34)n2)c1	·	·	2%	·	1%	·
CCOC(=O)c1c(C)[nH]c(C(=O)C(C)Sc2ccc(Cl)cc2)c1C (stereo not given)	1%	-3%	27µM*	?	2%	14%
COCCn1c(C)cc(C(=O)CSc2nc3ccccc3s2)c1C	?	-13%	0.54µM*	0.5µM*	-77%	0.35µM*
CC(=O)Nc1cccc(C(=O)OCC(=O)Nc2ccc(Cl)cn2)c1	11%	·	?	-2%	·	2%
O=C(OC1CCOC1=O)c1cc(-c2cccc(Br)c2)nc2ccccc12 (stereo not given)	3%	1%	?	-3%	14%	-4%
CN(C)c1cccc(C(=O)OCC(=O)c2ccc[nH]2)c1	?	·	11µM*	1.4µM*	·	3.2µM*
CCOc1ccc(OCC)c(NC(=O)c2nnn(CC(=O)Nc3cc(Cl)ccc3OC)c2N)c1	·	·	-7%	·	-22%	·
Clc1ccc(OCc2nc(-c3ccccn3)no2)c(Br)c1	0.82µM*	-11%	0.21µM*	0.45µM*	0.56µM*	0.35µM*
O=C(Nc1ccc2c(c1)OCO2)c1ccccc1	?	·	9.5µM*	1.1µM*	·	1.8µM*
SMILES	ELG1 genotox	Luc counter	FLuc counter	Rab9 promoter act	SMN2 splice enh	NPC1 promoter act
COc1ccc(OCC(=O)Nc2ccc(C(=O)Nc3ccccc3C(=O)O)cc2)cc1	4%	·	?	18%	·	21%
Cc1nc(-c2ccccc2)sc1C(=O)O	9%	-6%	?	23%	?	19%
CC1(CC(=O)N/N=C/c2ccc(-c3ccc(Cl)cc3)o2)OCCO1	7%	-3%	3.4µM*	13%	9%	8%
C[C@H](C(=O)c1ccccc1)C(c1ccccc1)N1CCOCC1 (stereo not given in full)	·	1%[7.66 µM]	·	·	-8%[9.22 µM]	·
N#CC(=C1Nc2ccccc2N1)S(=O)(=O)c1ccccc1	2%	2%	-2%	0%	-11%	-1%
O=C(c1ccccc1)c1nnc(-c2ccccc2F)o1	16µM*	?	0.54µM*	24%	26%	16%
O=C(c1cccc(COc2ccc(Cl)cc2Cl)c1)N1CCN(c2ccccn2)CC1	·	0%	4.8µM*	·	4µM*	·
Nc1ccc(NC(=O)NC2CCCCC2)cc1	?	-2%	?	?	·	24%
Cc1ccc(/C(N)=N/OC(=O)c2ccc(C)cc2Cl)cc1	?	-4%	0.85µM*	0.71µM*	?	1.1µM*
Cc1c(OCc2ccc(C(=O)O)o2)ccc2c3c(c(=O)oc12)CCC3	?	-3%	19µM*	2%	12%	-1%
C=CC1=C2C=C(C3CC3)N(Cc3ccc4c(c3)OCO4)C=C2C(=O)C(C)(OC(=O)c2ccco2)C1=O (stereo not given)	·	-1%[7.66 µM]	·	·	-5%[9.22 µM]	·
CC(=O)OC1CCC23CC1(C)CCC2C(C)(C)CC3OC(C)=O (stereo not given)	·	-2%	·	·	-1%	·
CS(=O)(=O)c1ccc2nc(NC(=O)c3ccco3)sc2c1	?	?	4.8µM*	1.6µM*	7.9µM*	2.8µM*
CC(=O)c1c(C)oc(C)c1CSCc1ccc(C(=O)O)o1	-1%	2%	4%	-1%	9%	1%
O=C(O)/C(=N/NC(=O)c1ccc(Cl)cc1)c1ccccc1	7%	·	17µM*	2%	·	-5%
CC(C)(C)c1ccc(C(=O)O/N=C(\N)c2ccccn2)cc1	-5%	·	0.24µM*	-24%	·	-25%
Cc1ccccc1/C(N)=N/OC(=O)c1cccs1	?	?	6.7µM*	18%	-3%[1.84 µM]	-1%
NS(=O)(=O)c1ccc(CNC(=O)/C=C/c2ccc(Cl)c(Cl)c2)cc1	1%	1%	-2%	-1%	-5%	-3%
CC(C)Oc1ccc(C(=O)N(Cc2ccc(N(C)C)cc2)Cc2ccco2)cc1	·	·	?	·	-9%	·
CCc1ccccc1NC(=O)c1cnn(-c2ccccc2)c1C	-3%	·	?	21%	·	0%
COc1ccc(-c2n[nH]c(C)c2-c2ccc(Cl)cc2)c(O)c1	-6%	-2%	1%	3%	-16%	2%
COc1cccc(/C=C2/C(=O)NN(c3ccc(C)c(C)c3)C2=O)c1	13%	·	?	-1%	·	3%
O=C(c1cccn1-c1nnc(N2CCCC2)s1)N1CCN(c2ccccc2)CC1	·	·	-1%	·	·	·
Cc1cccc(-c2nc(CSCC(=O)NCCc3ccc(Cl)cc3)c(C)o2)c1	·	·	?	·	-36%	·
